Biological target: PRDM9Cst (Mus musculus (CAST/EiJ))
Assay: competition EMSA; competition against biotin-labeled 75-bp Hlx1 B6 oligo; 10 mM Tris pH 7.5, 50 mM KCl, 1 mM DTT, 50 ng/ul poly(dI/dC), 0.05% NP-40, crude E. coli extract 3 ul in 20 ul; 1 h with unlabeled competitor, then 4 h with biotin-labeled 75-bp Hlx1; temperature not stated; high values mean tight binding
Details: tags: N-terminal His tag (pBAD/HisB); dsDNA, one strand shown

PRDM9Cst (Mus musculus (CAST/EiJ)), sequence (chain, as listed by the source): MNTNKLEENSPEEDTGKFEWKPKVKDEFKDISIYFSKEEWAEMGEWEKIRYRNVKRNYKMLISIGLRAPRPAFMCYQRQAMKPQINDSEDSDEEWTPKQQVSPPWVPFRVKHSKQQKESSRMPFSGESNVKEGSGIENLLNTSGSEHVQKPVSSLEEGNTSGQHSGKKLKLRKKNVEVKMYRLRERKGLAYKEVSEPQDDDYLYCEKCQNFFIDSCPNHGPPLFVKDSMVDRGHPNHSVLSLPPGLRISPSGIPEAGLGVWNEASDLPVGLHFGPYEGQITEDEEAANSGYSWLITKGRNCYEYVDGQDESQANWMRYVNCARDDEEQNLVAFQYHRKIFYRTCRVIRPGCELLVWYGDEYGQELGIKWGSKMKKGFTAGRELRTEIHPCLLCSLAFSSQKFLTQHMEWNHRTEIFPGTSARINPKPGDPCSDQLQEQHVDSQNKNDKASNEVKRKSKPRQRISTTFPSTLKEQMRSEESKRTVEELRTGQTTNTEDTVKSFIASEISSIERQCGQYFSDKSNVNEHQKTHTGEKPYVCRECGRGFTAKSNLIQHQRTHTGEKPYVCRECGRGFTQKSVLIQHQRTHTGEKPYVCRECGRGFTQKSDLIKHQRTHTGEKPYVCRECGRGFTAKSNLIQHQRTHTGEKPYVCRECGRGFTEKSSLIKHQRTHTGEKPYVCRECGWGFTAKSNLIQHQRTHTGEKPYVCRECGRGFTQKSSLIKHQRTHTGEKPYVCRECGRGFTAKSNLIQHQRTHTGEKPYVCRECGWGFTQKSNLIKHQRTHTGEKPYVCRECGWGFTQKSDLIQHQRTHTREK

Row | Sequence | binding signal
1 | ATAGTGTGCAGACTTGGACCCTGCCCTTACTTT | -0.1 Bmut (0 = wild type, -1 = scrambled)
2 | ATAGTGTGCAGACTTGGACCCTGTCCTTTCTTT | 0.02 Bmut (0 = wild type, -1 = scrambled)
3 | ATAGTGTGCACACTTGGACCCTGCCCTTTCTTT | -0.2 Bmut (0 = wild type, -1 = scrambled)
4 | ATAGTGTGCAGACTAGGACCCTGCCCTTTCTTT | 0 Bmut (0 = wild type, -1 = scrambled)
5 | ATAGTGAGCAGACTTGGACCCTGCCCTTTCTTT | -0.3 Bmut (0 = wild type, -1 = scrambled)
6 | ATAGTGTGCAGACCTGGACCCTGCCCTTTCTTT | 0 Bmut (0 = wild type, -1 = scrambled)
7 | ATAGTGTGCAGACTTGGACCCTGCCCTTCCTTT | -0.1 Bmut (0 = wild type, -1 = scrambled)
8 | ATAGTGTGCAGACTTGGACTCTGCCCTTTCTTT | 0.01 Bmut (0 = wild type, -1 = scrambled)
9 | ATAGTGTGCAGACTTGGACCCTCCCCTTTCTTT | -0.1 Bmut (0 = wild type, -1 = scrambled)
10 | ATAGTGTGCAGACTTGGACCCTGCCCTTGCTTT | -0 Bmut (0 = wild type, -1 = scrambled)
11 | ATAGTGTGCAGACTTGGACCCTGCCCTTTCTTG | 0.09 Bmut (0 = wild type, -1 = scrambled)
12 | ATAGTGTGTAGACTTGGACCCTGCCCTTTCTTT | 0 Bmut (0 = wild type, -1 = scrambled)
13 | ATAGTGTGCAGACTTGCACCCTGCCCTTTCTTT | -0.2 Bmut (0 = wild type, -1 = scrambled)
14 | ATAGTGTGCAGACTTGGACCCTGCCCTTTCTTC | 0.14 Bmut (0 = wild type, -1 = scrambled)
15 | ATAGTGTGCTGACTTGGACCCTGCCCTTTCTTT | -0.4 Bmut (0 = wild type, -1 = scrambled)
16 | ATAGTGTGCAGACTTGAACCCTGCCCTTTCTTT | 0.2 Bmut (0 = wild type, -1 = scrambled)

Row | Sequence | binding signal
17 | ATAGAGTGCAGACTTGGACCCTGCCCTTTCTTT | 0 Bmut (0 = wild type, -1 = scrambled)
18 | AAAGTGTGCAGACTTGGACCCTGCCCTTTCTTT | 0 Bmut (0 = wild type, -1 = scrambled)
19 | ATAGTGTGCAGATTTGGACCCTGCCCTTTCTTT | 0.1 Bmut (0 = wild type, -1 = scrambled)
20 | ATAGTGTGCAGACTTGGACCCTGCCATTTCTTT | -0.1 Bmut (0 = wild type, -1 = scrambled)
21 | ATAGTGTGCAGACTTGGACCCTGCCCTTTCTAT | 0.15 Bmut (0 = wild type, -1 = scrambled)
22 | ATAGTGTACAGACTTGGACCCTGCCCTTTCTTT | 0.1 Bmut (0 = wild type, -1 = scrambled)
23 | ATAGCGTGCAGACTTGGACCCTGCCCTTTCTTT | -0.5 Bmut (0 = wild type, -1 = scrambled)
24 | ATAGTGTGCAGACTTGGACCCTGCCGTTTCTTT | 0.04 Bmut (0 = wild type, -1 = scrambled)
25 | GTAGTGTGCAGACTTGGACCCTGCCCTTTCTTT | 0 Bmut (0 = wild type, -1 = scrambled)
26 | ATATTGTGCAGACTTGGACCCTGCCCTTTCTTT | 0.3 Bmut (0 = wild type, -1 = scrambled)
27 | CTAGTGTGCAGACTTGGACCCTGCCCTTTCTTT | -0.1 Bmut (0 = wild type, -1 = scrambled)
28 | ATAGTGTGCAGACTTGGACCCTGACCTTTCTTT | -0.3 Bmut (0 = wild type, -1 = scrambled)
29 | ATAGTGTGAAGACTTGGACCCTGCCCTTTCTTT | -0.1 Bmut (0 = wild type, -1 = scrambled)
30 | ATAGTGTGCAGTCTTGGACCCTGCCCTTTCTTT | -0.2 Bmut (0 = wild type, -1 = scrambled)
31 | ATAGTGTGCAGACTTGGACCCTGCCCTTTTTTT | 0.11 Bmut (0 = wild type, -1 = scrambled)

Reference: publication PMC4053984, “DNA binding specificities of the long zinc-finger recombination protein PRDM9”
